Only some compounds are listed: those with a hit (about 3.8% of all), similar ones and a draw of the others.
MT1-MMP txn act: MT1-MMP promoter reporter activation – cell-based, luciferase luminescence, primary screen. HT1080 MT1-MMP promoter luciferase reporter, overnight; stronger effect = higher value. activation factor at 10 µM. AID 750, 2007. 86,000 tested, 0.16% active;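 active = activation factor of at least 2 for MT1-MMP transcription at 10 µM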
ERa SRC1 pot: enhancers of ERα–SRC-1 coactivator binding, primary screen, biochemical, TR-FRET, ERα LBD, low estradiol. Estrogen receptor (Homo sapiens), P03372. TR-FRET ERalpha-LBD/SRC-Cy5 coactivator binding, 2 h; 100 = basal binding, no effect. coactivator binding (% of control), % at 25.6 µM. 86,000 tested, 1.3% active; in the data active = activity above about 200%;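 also: binding measured in presence of low estradiol as agonist stimulus; 0% = peptide alone without receptor and 100% = receptor with peptide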
ERb SRC1 inh: inhibitors of ERβ-SRC1 coactivator interaction, primary screen, biochemical, TR-FRET, ERβ LBD, SRC-1 peptide. 86,000 tested, 1.3% active. TR-FRET ER-beta LBD / SRC1-Cy5 peptide binding; receptor agonist-loaded with 1 µM estradiol. Estrogen receptor beta (Homo sapiens), Q92731. inhibition, % at 25.6 µM;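 active = compounds whose percent inhibition of the receptor-coactivator binding signal exceeds about 50% in the single-dose screen, limit read from the data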;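 also: 0% = receptor plus peptide wells without compound and 100% = peptide-only wells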
Candida biofilm: clotrimazole potentiators killing Candida biofilms, primary screen, with clotrimazole, Alamar Blue; C. albicans biofilm + clotrimazole; inhibition, % at 6 µM; 85,000 tested, 0.14% active; AID 834, 2007;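 active = inhibition above 20%; inactive = inhibition below 20%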;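 also: preformed 24 hr biofilms exposed to compound for 48 hr; 0% = biofilm without compound and 100% = blank killed by clotrimazole plus chlorhexidine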
ERa coact inh: ERα–SRC-1 coactivator interaction inhibitors, primary screen, biochemical, TR-FRET, ERα LBD, estradiol-bound | Estrogen receptor (Homo sapiens), P03372 | 86,000 tested, 1.7% active | TR-FRET ER-alpha LBD / SRC-1 peptide | inhibition, % at 25.6 µM; in the data active = inhibition above about 50%;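 also: 0% = receptor plus peptide control and 100% = peptide only without receptor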
Smad3 FoxH1 inh: Smad3/FoxH1 peptide binding inhibitors, primary screen, biochemical, TR-FRET. Mothers against decapentaplegic homolog 3 (Homo sapiens), P84022. TR-FRET Smad3/Dy647-FoxH1 peptide binding, europium anti-His. inhibition, % at 25 µM. 88,000 tested, 0.29% active. AID 630, 2007;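 active = compounds that reduce the energy-transfer binding signal between the protein and its labelled peptide by more than half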;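 also: 0% = Smad3 plus labelled peptide maximal FRET and 100% = peptide-only background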
Target sequence (P84022 whole entry, looked up): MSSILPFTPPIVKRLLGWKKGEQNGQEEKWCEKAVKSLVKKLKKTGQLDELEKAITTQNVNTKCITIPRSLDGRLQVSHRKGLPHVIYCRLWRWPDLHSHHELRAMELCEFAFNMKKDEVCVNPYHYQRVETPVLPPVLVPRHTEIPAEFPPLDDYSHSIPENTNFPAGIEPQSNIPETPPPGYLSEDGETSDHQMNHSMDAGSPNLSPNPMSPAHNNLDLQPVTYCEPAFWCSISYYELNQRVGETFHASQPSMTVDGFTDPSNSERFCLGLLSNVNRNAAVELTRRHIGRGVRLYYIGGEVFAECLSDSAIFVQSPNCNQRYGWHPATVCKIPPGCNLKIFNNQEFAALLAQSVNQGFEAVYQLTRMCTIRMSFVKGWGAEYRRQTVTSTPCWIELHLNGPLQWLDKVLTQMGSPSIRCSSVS
* hit, by the source's call; · = no result given; [ ] = dose if it differs, or a comment.

SMILES	MT1-MMP txn act	ERa SRC1 pot	ERb SRC1 inh	Candida biofilm	ERa coact inh	Smad3 FoxH1 inh
CCCn1c(SCC(=O)NC(=O)NCc2ccco2)n[nH]c1=O	1.1	61.6	63.3*[fluorescence artefact?]	5.7	73.9*[fluorescence artefact?]	-0.5
O=C(O)c1ccccc1C(=O)Nc1ccccn1	1.1	126.4	-1.1	0.2	-2.2	-9.1
O=C(CCSCCC(=O)NCc1ccco1)NCc1ccco1	1.2	92.8	56.8*[fluorescence artefact?]	5.9	59.1*[fluorescence artefact?]	9.9
COc1ccc2nc(Nc3nc(C)c(CCC(C)C)c(=O)[nH]3)nc(C)c2c1	0.9	116.1	15.8	·	10.5	-17.9
COc1ccccc1-c1nnc(SCC(=O)Nc2ccc(S(N)(=O)=O)cc2)n1C	1.2	94.4	17.6	4.4	20.2	-0.6
COc1ccc(C(=O)NCC(c2cccnc2)N2CCN(c3ccccc3OC)CC2)cc1OC (configuration not stated)	1.1	98.5	-8.2	23.9*	-8.1	-2.9
CNC(=O)C1(CC(C)C)C=CCN1C(=O)c1ccccc1 (configuration not stated)	1	·	·	·	·	·
COC(=O)[C@@]1(Cc2ccc(F)cc2)[C@H]2c3cc(C(=O)N4CCCC4)n(Cc4c(CO)[nH]cc(C)c4=O)c3C[C@H]2CN1C(=O)c1ccccc1	1.2	·	·	·	·	·
CCOC(=O)CSc1nc2cc3c(cc2cc1C#N)OCO3	1.9	160.9	32.4	5.7	27.1	14.8
C[C@@H](C(=O)Nc1ccc2ccccc2c1)[C@@H]1C[C@@]1(C)[C@@H](NC(=O)c1ccncc1Cl)c1ccccc1	1.2	·	·	·	·	·
O=C(Nc1ccc2oc(-c3ccccc3)nc2c1)c1cccnc1	1.4	118.7	3.4	1.7	5.8	-5.9
COc1ccc(-n2c(Cc3cccn3C)nnc2SCC(=O)NC2CCCCC2)cc1	1.1	113.9	-5.0	63.6*	7.5	11.9
O=C(NC1CCCCC1)c1noc2c1CCCCC2	1.2	71.6	61.3*[fluorescence artefact?]	-0.5	50.4*[fluorescence artefact?]	15.7
c1ccc2c(c1)-c1nc3ccccc3cc1[C@@H]2N1CCOCC1	·	·	·	·	·	-8.6
COc1ccc(S(=O)(=O)Cc2ccc(C(=O)N3CCCC3)o2)cc1	1	117.8	-4.0	9.4	-2.6	2.2
CC(CO)(CO)Nc1ncnc2ccccc12	·	·	·	·	·	1.2
CN(C)c1ccc(C(=O)Nc2nnc(-c3ccc(Cl)cc3)o2)cc1	1.2	178.4	56.4*[fluorescence artefact?]	17.4	63.9*[fluorescence artefact?]	-56.7
COc1cccc(-c2nc(CS(=O)(=O)CC(=O)Nc3cc(C)ccc3C)c(C)o2)c1	1.1	213.8*[fluorescence artefact?]	12.4	7.6	16.3	-6.4
O=C(CSc1nc2cc(Cl)ccc2s1)c1ccco1	1.4	72.8	8.0	7.2	12.3	-7.9
CCOc1ccc(N(C)S(=O)(=O)c2ccc3[nH]cc(C(=O)NCC4CCCO4)c(=O)c3c2)cc1 (configuration not stated)	1.1	105.0	27.6	-3.9	14.2	-2.2
COC(=O)c1c(-c2ccncc2)csc1NC(=O)c1ccoc1C	1.4	320.8*	2.6	7.4	8.1	-9.0
COc1ccc(-c2n[nH]c(C(F)(F)F)c2-c2cc3ccccc3o2)c(O)c1	1	239.2*	6.2	6.3	1.2	5.1
CCN(CC)S(=O)(=O)c1ccc2[nH]cc(C(=O)NCCN3CCCCCC3)c(=O)c2c1	1.1	98.3	-10.8	3.2	-43.5	9.3
Cc1c(Cl)cccc1NC(=O)C[C@H]1Sc2ccccc2NC1=O	·	·	·	·	·	3.2
Cc1cc2nc(-c3cccnc3SCC(=O)NCc3ccco3)[nH]c2cc1C	0.8	65.0	60.2*	8.1	68.6*[fluorescence artefact?]	6.6
SMILES	MT1-MMP txn act	ERa SRC1 pot	ERb SRC1 inh	Candida biofilm	ERa coact inh	Smad3 FoxH1 inh
COc1ccc(Cn2c(-c3ccco3)nc3oc4cc(OC)ccc4c(=O)c3c2=O)cc1	1.9	570.8*[fluorescence artefact?]	53.8*[fluorescence artefact?]	4.6	49.5	-83.9
O=C(CSc1nc2c(c(=O)n1-c1ccc(Cl)cc1)SCC2)Nc1nccs1	1.2	142.2	5.7	5.2	28.1	-29.6
Cc1ccc2cccc(NC(=O)c3ccc(Br)o3)c2n1	1	99.6	10.8	-3.1	-0.8	2.4
O=C(CSc1nnc(Nc2ccccc2F)s1)NCc1ccco1	1.1	97.1	69.3*	4.5	81.4*[fluorescence artefact?]	3.0
CCCCn1c(CN2CCN(c3cccc(Cl)c3)CC2)nc2c1c(=O)[nH]c(=O)n2C	0.7	88.6	-31.6	2.7	-17.5	3.9
Cn1nnnc1SCC(=O)NCc1ccco1	1.2	125.6	0.5	10.2	-9.6	3.2
Cc1cc(C)c(C#N)c(SCC(=O)Nc2nnc(-c3ccccc3)s2)n1	1	207.5*[fluorescence artefact?]	6.2	2.8	-14.7	-9.7
O[C@]1(c2ccccc2)c2ccccc2NC2=NCCN21	·	·	·	·	·	-2.1
COc1ccccc1C(=O)Nc1ccc2oc(-c3ccc(F)cc3)nc2c1	1.6	251.9*	24.7	4.5	29.2	-15.7
CCCC(=O)Nc1ccc(-c2nc3cc(C)c(C)cc3o2)c(O)c1	1.3	189.8	39.6	7.0	49.9	-25.5
CC[C@H](CN(C)C)C(=O)c1ccco1	·	·	·	·	·	-10.2
COc1ccc(NC(=O)NS(=O)(=O)c2ccc(C)cc2)c(OC)c1	1.1	92.1	18.2	2.1	5.3	9.1
O=c1c2ccccc2sc2nc(C3CCCCC3)n(Cc3ccco3)c(=O)c12	1.1	222.2*	38.3	14.7	46.0	-5.1
Cc1cccc(OCC(=O)Nc2ccc(N3CCCC3)cc2)c1C	0.9	6.3	59.3*[fluorescence artefact?]	6.8	95.3*[fluorescence artefact?]	-2.6
Cc1cccc(N2CSC3=C(C#N)C(c4ccc(C)o4)CC(=O)N3C2)c1 (configuration not stated)	1.4	60.4	68.1*[fluorescence artefact?]	10.4	82.7*	7.6
C/C(N)=C(/C#N)C(=O)CSc1ncnc2ccccc12	1.1	51.0	44.8	5.2	43.1	8.7
Cc1ccc(C(=O)CSC2=C(C#N)C(c3ccco3)CC(=O)N2)c(C)c1 (configuration not stated)	1.2	69.0	63.7*	7.5	60.3*	7.8
C=CCNc1nc(N2CCOCC2)nc(N2CCOCC2)n1	1.3	91.1	12.4	0.4	11.7	1.1
COc1nc(-c2ccc(Cl)cc2)ccc1-c1noc(-c2ccco2)n1	1	376.2*	32.3	4.7	29.6	0.0
CCOc1ccc(-c2nnn(CC(=O)c3ccc4c(c3)OCCO4)n2)cc1OCC	1.1	385.5*[fluorescence artefact?]	26.2	0.3	13.1	-2.1
O=C1CC(c2ccc(F)cc2)Cc2nc(N3CCN(c4ccccc4)CC3)ncc21 (configuration not stated)	1	174.0	7.4	4.3	9.1	16.4
Cc1cccc(NC(=O)CN(c2ccc(C(C)C)cc2)S(=O)(=O)c2c(C)nn(C)c2C)n1	·	91.3	23.3	7.5	13.5	-10.0
O=C(CSc1nnc(-c2cccnc2)n1-c1ccccc1)Nc1ccc2c(c1)OCO2	1.1	115.4	57.4*	-1.4	-6.1	8.7
Cc1c(NS(=O)(=O)c2ccc3c(c2)OCCO3)cccc1-c1nc2cccnc2s1	·	243.9*[fluorescence artefact?]	4.7	7.5	13.0	1.1
CC(=O)c1ccc(NC(=O)c2cnn3c(C(F)F)cc(C4CC4)nc23)cc1	1.1	183.7	22.8	2.0	25.9	3.6
O=C(C[n+]1ccc2ccccc2c1)c1ccc2ccc3ccccc3c2c1	·	·	·	·	·	81.3*
COC(=O)c1ccc(C(NC(=O)OCc2ccccc2)/C(C)=C/[C@@H](C)C(=O)NCCN2CCOCC2)cc1 (some centres not stated)	1	·	·	·	·	·

Assay outcomes deposited in PubChem by several laboratories.
